Compounds with a hit are over-represented: about 2.4% of the library has one in this group of screens.
Cruzain inh Det – cruzain (T. cruzi) inhibition with detergent; purified cruzain, Z-FR-AMC fluorescence, 0.01% Triton; Potency, µM, inactives show max response, negative = inhibition, hits mostly inhibitors; 200,000 tested, 0.43% active;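 note: plate controls were neutral wells for no effect and buffer without enzyme for full effect; nearly all actives have a fitted effect of over 40% in size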
Target sequence (P25779 123-467 limits assumed): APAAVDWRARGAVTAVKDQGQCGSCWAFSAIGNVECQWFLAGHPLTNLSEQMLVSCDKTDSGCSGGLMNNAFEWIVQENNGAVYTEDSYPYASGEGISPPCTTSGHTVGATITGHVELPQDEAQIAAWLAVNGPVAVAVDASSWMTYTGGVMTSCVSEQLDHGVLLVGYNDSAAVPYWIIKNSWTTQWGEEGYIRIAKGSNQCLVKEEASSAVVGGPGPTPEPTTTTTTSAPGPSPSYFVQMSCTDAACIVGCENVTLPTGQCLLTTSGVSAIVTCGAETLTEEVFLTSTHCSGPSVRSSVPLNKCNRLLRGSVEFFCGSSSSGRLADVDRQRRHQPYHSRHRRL
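15 min RT preincubation of 1.5 nM cruzain with compound, then 2 uM Z-FR-AMC added; kinetic AMC fluorescence, 60 s delta. Triton X-100 0.01%, pH 5.5.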
Cruzain noTriton – blocks cruzain activity in detergent-free assay. P25779. purified cruzain, Z-FR-AMC fluorescence, no detergent. Potency, µM, for the others: max response, negative = inhibition, usual class: inhibitors. 200,000 tested, 2.3% active. AID 1476;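 note: plate controls were enzyme without inhibitor for no effect and buffer without enzyme for full effect; nearly all actives have a fitted effect of over 40% in size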
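Detergent-free condition (0.00005% Triton X-100) in acetate buffer pH 5.5 with DTT. 1.5 nM enzyme and compound were pre-mixed 15 min, then 2 uM Z-FR-AMC substrate added; reaction progress from fluorescence change between first and third reads (60 s).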
* marks the source's active call; other numbers are inactive results. Calls come from the whole dose curve; as a rule, active = well fitted curve in the direction sought with a large enough effect; inconclusive = small, poorly fitted or top-dose-only effect, or another doubt; inactive = no such curve, though single readings can be large; an effect the other way counts as inactive or inconclusive. Potency is the fitted concentration of half-maximal effect.

Cc1ccc(CC(=O)Nc2c(C(=O)N3CCN(c4ccccc4F)CC3)oc3ccccc23)cc1 was read as Cruzain inh Det -5.9% and Cruzain noTriton inconclusive.
`N#CCC(=N)N1CCN(c2ccc(Cl)cc2)CC1` gave Cruzain inh Det -1.1% and Cruzain noTriton 12.6µM*.
O=C1CSC(c2nn(-c3ccccc3)cc2-c2cc3ccccc3oc2=O)N1Cc1ccco1 (configuration not stated) was read as Cruzain inh Det 25.1µM* and Cruzain noTriton inconclusive.
Cc1nc2ccc(S(=O)(=O)NC(C(=O)NCc3ccc4c(c3)OCO4)C(C)C)cc2s1 (configuration not stated) was read as Cruzain inh Det -2.5% and Cruzain noTriton 11.0%.
CCOc1cc(-c2nnc(SCC(=O)NCc3ccccc3)nc2-c2ccc(OC)c(OCC)c2)ccc1OC was read as Cruzain inh Det 0.7% and Cruzain noTriton inconclusive.
Screening CCOC(=O)c1ccc(NC(=O)c2cc3sccc3n2Cc2ccc(Cl)cc2)cc1 returned Cruzain inh Det 1.8% and Cruzain noTriton 10µM*.
Clc1ccc(-c2cn3ncsc3n2)cc1 was read as Cruzain inh Det -18.4% and Cruzain noTriton 8.2%.
Screening CC1CCc2c(C(=O)OCC(=O)Nc3cccc(S(=O)(=O)N4CCCCCC4)c3)csc2C1 (configuration not stated) returned Cruzain inh Det -0.5% and Cruzain noTriton inconclusive.
`CCOC(=O)c1nc2cc3n(c(C)c-2c1C)C(C)C(C)=C3C` (configuration not stated) gave Cruzain inh Det -5.3% and Cruzain noTriton -11.4%.
`CC(C)Cc1ccc(C(C)C(=O)Nc2nccs2)cc1` (configuration not stated) gave Cruzain inh Det -4.5% and Cruzain noTriton 25.1µM*.
CC(NC(=O)/C(C#N)=C1\N=C(NC(=O)c2cccs2)c2ccccc21)c1ccccc1 (configuration not stated) was read as Cruzain inh Det -0.3% and Cruzain noTriton 15.8µM*.
O=C(Nc1ccc(/C=C/c2nc3ccccc3o2)cc1)c1c(F)cccc1F was read as Cruzain inh Det -0.8% and Cruzain noTriton 10µM*.
`CCOC(=O)c1sc(-c2ccccc2)cc1NC(=O)Nc1ccc([N+](=O)[O-])cc1` gave Cruzain inh Det -2.9% and Cruzain noTriton 10µM*.
O=C(CC1S/C(=N/N=C/c2c[nH]c3ccccc23)NC1=O)Nc1ccccc1 (configuration not stated) was read as Cruzain inh Det -6.2% and Cruzain noTriton inconclusive.
Cc1sc(NC(=O)Cc2ccc3c(c2)OCO3)nc1-c1ccc2c(c1)CCN2C(=O)c1ccccc1F was read as Cruzain inh Det -1.3% and Cruzain noTriton 7.94µM*.
`Nc1nc(-c2nc3ccccc3[nH]2)cs1` gave Cruzain inh Det -5.7% and Cruzain noTriton -3.5%.
CC(=O)c1ccc(NC(=O)c2ccc(-c3nc(COc4ccc(C)cc4)c(C)o3)cc2)cc1 was read as Cruzain inh Det -2.9% and Cruzain noTriton 1µM*.
For COc1ccc(N2CCN(CCNC(=O)CCNS(=O)(=O)c3cccs3)CC2)cc1 the results were Cruzain inh Det 1.6% and Cruzain noTriton -6.9%.
Screening Cc1sc2nc3ccc(N4CCCCC4)nn3c(=O)c2c1C returned Cruzain inh Det -4.4% and Cruzain noTriton -3.9%.
Screening COc1ccc(C(=O)N(Cc2cc(OC)c(OC)c(OC)c2)c2ccccn2)cc1 returned Cruzain inh Det -1.6% and Cruzain noTriton -1.6%.
Screening CCOc1ccccc1NC(=O)COC(=O)C(CC(C)C)N1C(=O)C2CC=CCC2C1=O (configuration not stated) returned Cruzain inh Det -26.1% and Cruzain noTriton 7.9%.
For O=C1NC(=O)c2cc(Nc3ccc(F)cc3)c(Nc3ccc(F)cc3)cc21 the results were Cruzain inh Det -0.6% and Cruzain noTriton -8.7%.
For CCCOc1ccc(-c2nn(-c3ccccc3)cc2/C=C2\SC(N)=NC2=O)cc1C the results were Cruzain inh Det -4.7% and Cruzain noTriton 12.6µM*.
Cc1ccccc1OCC(=O)NCCC(=O)O was read as Cruzain inh Det 1.4% and Cruzain noTriton 1.4%.
Screening Clc1ccc(N/N=C/c2cccnc2)cc1 returned Cruzain inh Det -10.1% and Cruzain noTriton 9.8%.
CCOc1ccc2c(c1)nc(SCC(=O)c1cccs1)n2C was read as Cruzain inh Det -1.7% and Cruzain noTriton 9.6%.
`Cc1ccc(Cl)cc1Nc1nc(-c2sc(NC(=O)c3ccccc3)nc2C)cs1` gave Cruzain inh Det 3.7% and Cruzain noTriton 6.31µM*.
For CCS(=O)(=O)N1CCC(NC(C)=O)(c2ccccc2)CC1 the results were Cruzain inh Det -1.0% and Cruzain noTriton -2.3%.
Screening O=c1oc2cc(OCc3ccc(C(F)(F)F)cc3)ccc2cc1-c1ccccn1 returned Cruzain inh Det 2.7% and Cruzain noTriton -9.7%.
COc1cc(/C=N/NC(N)=O)cc(Br)c1OCc1ccccc1C was read as Cruzain inh Det 3.3% and Cruzain noTriton 20µM*.
Screening COC(=O)CSc1nc(N)c2c3c(sc2n1)CCCC3 returned Cruzain inh Det -10.3% and Cruzain noTriton 4.9%.
Screening O=C(CN1CCOCCOCCN(CC(=O)Nc2ccccc2)CCOCC1)Nc1ccccc1 returned Cruzain inh Det 4.0% and Cruzain noTriton 22.2%.
CC(CNC(=O)c1ccc(CSc2nc3ccncc3n2Cc2ccc(F)cc2)cc1)c1ccccc1 (configuration not stated) was read as Cruzain inh Det -5.4% and Cruzain noTriton 3.2%.
